PubChem BioAssay (NCATS)
Results filed as inconclusive are left out. Calls of active or inactive are those of the source. Calls come from the whole dose curve; as a rule, active = well fitted curve in the direction sought with a large enough effect; inconclusive = small, poorly fitted or top-dose-only effect, or another doubt; inactive = no such curve, though single readings can be large; an effect the other way counts as inactive or inconclusive.

Tests used:
Hek293T = assay: Primary qHTS to identify gynecologic anti-cancer compounds using libraries of approved drugs and bioactive compounds (AID 1345084); details: Gynecologic cancer cell panel viability, ATPlite luminescence, 48 h, control line for the selectivity index; series mostly up to 57.5 µM; note: nearly all actives have a fitted effect of over 55% in size
In short: (§1)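 48 h compound exposure at 37 C, 5% CO2; five-point qHTS. ATPlite luminescence readout of cell ATP.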

JEG-3 = assay: as above; details: Gynecologic cancer cell panel viability, ATPlite luminescence, 48 h; series mostly up to 57.5 µM
In short: as §1

PA-1 = assay: as above; details: Gynecologic cancer cell panel viability, ATPlite luminescence, 48 h; series mostly up to 57.5 µM
In short: as §1

Tov-21-G = assay: as above; details: Gynecologic cancer cell panel viability, ATPlite luminescence, 48 h; series mostly up to 57.5 µM
In short: as §1

Tov112D = assay: as above; details: Gynecologic cancer cell panel viability, ATPlite luminescence, 48 h; series mostly up to 57.5 µM
In short: as §1

astro = assay: Drug repurposing screens with cells derived from glioblastoma tumor samples (AID 1345199); details: viability, ATP luminescence, 48 h; series mostly up to 45.9 µM; note: nearly all actives have a fitted effect of over 40% in size
In short: (§2)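 Primary testing used CD133+ neurospheres from four GBM patients, seven concentrations, 48 h exposure and ATP-based viability; confirmation added three slower-growing patient lines.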

OV90 = assay: Primary qHTS to identify gynecologic anti-cancer compounds using libraries of approved drugs and bioactive compounds (AID 1345084); details: Gynecologic cancer cell panel viability, ATPlite luminescence, 48 h; series mostly up to 57.5 µM; note: nearly all actives have a fitted effect of over 55% in size
In short: as §1

SKOV3 = assay: as above; details: Gynecologic cancer cell panel viability, ATPlite luminescence, 48 h; series mostly up to 57.5 µM
In short: as §1

[1] = Drug repurposing screens with cells derived from glioblastoma tumor samples (AID 1345199); details: GBM patient neurospheres viability, ATP luminescence, 48 h; for activity, negative = cell killing: tumour line C; for all read-outs here: nearly all actives have a fitted effect of over 40% in size
In short: as §2
% is set by controls: 0 for no effect and ±100 for the full control effect; potency is the fitted concentration of half-maximal effect.

CSc1ccc2c(c1)C(N1CCN(C)CC1)Cc1ccccc1S2 (stereo unspecified)
inactive: Potency (Hek293T) | Potency (JEG-3) | Potency (PA-1) | Potency (Tov-21-G) | Potency (Tov112D)
active: Potency (astro) 20 µM

OCCN1CCN(CCCN2c3ccccc3Sc3ccc(Cl)cc32)CC1
active: Potency (OV90) 15.8 µM | Potency (SKOV3) 28.2 µM | Potency (Tov112D) 25.1 µM | Potency ([1]; tumour line A) 3.16 µM | Potency ([1]; tumour line B) 8.91 µM | Potency ([1]; tumour line D) 10 µM
inactive: activity, negative = cell killing ([1]; at 20 µM (top of the series)) -18%

CN(C)CCCN1c2ccccc2Sc2ccc(Cl)cc21
inactive: activity, negative = cell killing ([1]; at 46.1 µM (top of the series)) -4.19%
active: Potency ([1]; tumour line A) 3.98 µM | Potency ([1]; tumour line B) 15.8 µM | Potency ([1]; tumour line D) 20 µM | Potency (astro) 12.6 µM

COc1ccc(S(=O)(=O)Nc2nnc(CC(C)C)s2)cc1
inactive: Potency (Hek293T) | Potency (JEG-3) | Potency (OV90) | Potency (PA-1) | Potency (Tov-21-G) | Potency (Tov112D) | Potency (astro)

CC(=O)Nc1ccc(/C=N/NC(N)=S)cc1
inactive: Potency (Hek293T) | Potency (JEG-3) | Potency (OV90) | Potency (PA-1) | Potency (Tov-21-G) | Potency (Tov112D) | Potency (astro)

CCN(CC)CCCC(C)Nc1c2ccc(Cl)cc2nc2ccc(OC)cc12 (stereo unspecified)
active: Potency (OV90) 8.91 µM | Potency (astro) 20 µM
inactive: Potency (Tov112D)

CCCCN(CCCC)CC(O)c1cc(Cl)cc2c1-c1ccc(Cl)cc1/C2=C/c1ccc(Cl)cc1 (stereo unspecified)
inactive: Potency (Hek293T) | Potency (JEG-3) | Potency (PA-1) | Potency (Tov-21-G) | Potency (Tov112D) | Potency (astro)
